The values below come from publication PMC5540273 (PLoS ONE, 2017).

What all share (details): concentration: 1 μM, replicates: in singlicate; n = 1
In assay [1] the test system is CDK8.
Assay [2] relates to CDK9.
Assay [3] deals with CDKL1.
The test system of assay [4] is CDKL2.
Assay [5] concerns CDKL3.
The subject of assay [6] is CDKL5.
The test system of assay [7] is CHEK1.
Assay [8] concerns CHEK2.
The test system of assay [9] is CIT.
Assay [10] deals with CLK1.
Assay [11] deals with CLK2.
The subject of assay [12] is CLK3.
For assay [13], the system named is CLK4.
Assay [14] has as its system CSF1R-autoinhibited.
The test system of assay [15] is CSF1R.
For assay [16], the system named is CSK.
Assay [17] concerns CSNK1A1L.
Assay [18] concerns CSNK1A1.
Assay [19] concerns CSNK1D.
Assay [20] deals with CSNK1E.
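Note: KINOMEscan kinase panel screen.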

Turning to `Fc1cc(Cl)ccc1Nc1ccnc2cc(-c3ccc(CN4CCSCC4)o3)ccc12` [GW560106], the “%Inh” value in [1] is 53%; in assay [2], 0%; in assay [3], 100%; in assay [4], 8%; in assay [5], 0%; in assay [6], 0%. The “%Inh” value amounted to 0% in assay [7]; 79% in assay [8]; 29% in assay [9]; 8% in assay [10]; 0% in [11]; 0% in [12]. In addition, the “%Inh” value in assay [13] is given as 22%; in assay [14], 52%; in assay [15], 92.3%; in assay [16] it was 13%; in assay [17] it was 0%; in [18], 0%. The entries for the “%Inh” value in [19] and in [20] were 6% and 27%, respectively.

Turning to `Nc1ncc(-c2cn[nH]c2)c2scc(-c3ccc4c(c3)CCN4C(=O)Cc3ccccc3)c12` [GSK2593067], the “%Inh” value in assay [1] was found to be 37%; in assay [2], 0%; in assay [3] it was 0%; in assay [4], 28%; in [5], 0%; in assay [6], 0%. Further, the “%Inh” value came to 0% in [7]; 0% in assay [8]; 0% in assay [9]; 40% in [10]; 0% in assay [11]; 0% in [12]. Moreover, the “%Inh” value is 55% in [13]; 51% in assay [14]; 99.9% in [15]; 68% in [16]; 9% in assay [17]; 0% in assay [18]. In addition, the results for the “%Inh” value in assay [19] and in assay [20] were 4% and 32%, respectively.

Consider `N#CC1(c2cccc(C(=O)Nc3cccc(Oc4ccc5nc(NC(=O)C6CC6)sc5n4)c3)c2)CC1`, for which the “%Inh” value in [1] is 35%; in [2], 0%; in [3], 14%; in [4], 95.8%; in assay [5], 79%; in assay [6] it was 0%. The “%Inh” value is on record as 0% in assay [7]; 0% in [8]; 94.2% in assay [9]; 8% in [10]; 4% in assay [11]; 0% in assay [12]. The “%Inh” value was found to be 17% in [13]; 87% in assay [14]; 100% in assay [15]; 25% in [16]; 0% in [17]; 0% in assay [18]. Besides, the “%Inh” value in assay [19] is recorded as 14%; in [20], 0%.

As for `O=C(Nc1c(F)cccc1F)c1cc(C(=O)c2ccccc2F)c[nH]1` [GSK1326180], the “%Inh” value in assay [1] turned out to be 14%; in assay [2] it was 0%; in assay [3], 0%; in [4], 7%; in assay [5] it was 0%; in [6], 0%. For the same molecule, the “%Inh” value is 0% in assay [7]; 11% in [8]; 5% in [9]; 22% in assay [10]; 0% in assay [11]; 2% in assay [12]. For the same molecule, the “%Inh” value in assay [13] is listed as 0%; in [14] it was 32%; in assay [15] it was 1%; in assay [16] it was 0%; in assay [17], 5%; in assay [18], 16%. For the same molecule, the “%Inh” value in assay [19] worked out at 0%; in assay [20] it was 20%.

On to `CN(C)CCNS(=O)(=O)c1ccc(-c2ccnc3[nH]ccc23)cc1` [GSK977620], for which the “%Inh” value was 0% in assay [1]; 0% in assay [2]; 0% in assay [3]; 8% in [4]; 0% in assay [5]; 0% in assay [6]. Also, the “%Inh” value worked out at 35% in [7]; 27% in assay [8]; 27% in [9]; 88% in assay [10]; 92.3% in [11]; 70% in [12]. The “%Inh” value in assay [13] is 94.4%; in assay [14], 0%; in assay [15], 27%; in assay [16], 0%; in assay [17] it was 16%; in assay [18], 29%. In addition, the “%Inh” value in assay [19] was 38%; in assay [20] it was 48%.

With `Cc1ccc(NC(=O)c2ccc(Cl)c(Cl)c2)cc1-c1ccc(C(=O)Nc2ccncc2)cc1` [GSK1398460], the “%Inh” value was found to be 0% in assay [1]; 2% in assay [2]; 1% in assay [3]; 13% in assay [4]; 0% in assay [5]; 4% in assay [6]. The “%Inh” value in assay [7] is 22%; in assay [8], 0%; in assay [9] it was 97.6%; in assay [10], 39%; in assay [11], 0%; in assay [12] it was 17%. Also, the “%Inh” value in assay [13] worked out at 17%; in [14] it was 7%; in [15], 99.9%; in assay [16] it was 1%; in assay [17], 8%; in assay [18], 0%. Besides, the “%Inh” value in [19] is 7%; in assay [20], 18%.

Consider `CC(C)c1nc(-c2cccc(NS(=O)(=O)c3c(F)cccc3F)c2)c(-c2ccnc(Nc3ccc(N4CCOCC4)nc3)n2)s1.Cl` [GSK1723980], for which the “%Inh” value in [1] turned out to be 6%; in [2], 75%; in assay [3], 74%; in [4], 98.9%; in assay [5], 24%; in assay [6] it was 97.8%. In addition, the “%Inh” value in assay [7] is given as 0%; in [8], 13%; in assay [9] it was 97.5%; in [10], 0%; in assay [11], 0%; in [12], 0%. Besides, the “%Inh” value in [13] is 0%; in [14] it was 0%; in assay [15], 52%; in assay [16], 96.5%; in [17], 0%; in [18] it was 95.1%. Further, the “%Inh” value in assay [19] is on record as 0%; in [20], 10%.

For `COc1cccc2c(-c3ccncc3)c(-c3ccc(F)cc3)nn12` [GW468513], the “%Inh” value came to 42% in [1]; 0% in [2]; 2% in [3]; 38% in [4]; 0% in assay [5]; 0% in assay [6]. Also, the “%Inh” value in [7] is given as 0%; in assay [8], 0%; in assay [9], 98%; in [10] it was 6%; in assay [11], 0%; in [12], 6%. In addition, the “%Inh” value in assay [13] is recorded as 17%; in assay [14], 24%; in assay [15], 0%; in [16] it was 0%; in assay [17] it was 50%; in assay [18], 93.6%. The “%Inh” value is given as 90.7% in assay [19] and 99.8% in assay [20].

On to `O=C1NC(=O)C(c2ccccc2Cl)=C1Nc1cccc(Cl)c1` [SB-342409], for which the “%Inh” value in assay [1] amounted to 0%; in [2], 0%; in assay [3], 16%; in assay [4] it was 11%; in assay [5], 0%; in assay [6], 0%. Besides, the “%Inh” value amounted to 7% in assay [7]; 0% in [8]; 7% in [9]; 54% in assay [10]; 73% in assay [11]; 7% in [12]. Moreover, the “%Inh” value in [13] is 28%; in assay [14], 0%; in assay [15] it was 33%; in assay [16] it was 0%; in assay [17] it was 9%; in assay [18], 0%. Also, the “%Inh” value in assay [19] is on record as 16%; in assay [20] it was 17%.

Take `CCn1cnc2c(NCc3ccccc3)ncnc21` [SKF-96418]: the “%Inh” value in assay [1] is listed as 40%; in [2], 20%; in assay [3], 13%; in [4], 10%; in [5] it was 12%; in assay [6], 0%. The “%Inh” value in [7] is 0%; in assay [8] it was 0%; in [9], 16%; in assay [10], 0%; in [11], 10%; in assay [12], 0%. Also, the “%Inh” value in assay [13] is given as 14%; in [14] it was 0%; in assay [15], 0%; in assay [16], 0%; in [17] it was 0%; in assay [18], 18%. In addition, the entries for the “%Inh” value in assay [19] and in assay [20] were 20% and 16%, respectively.
